From PubChem BioAssay AID908 (National Center for Advancing Translational Sciences (NCATS), 2007)
The list shows a part of the results. Inconclusive results are not listed. A number with no mark means an inactive call. Active and inactive are the calls of the source. The call rests on the fitted dose curve; in most records, active means well fitted inhibition curve with a large enough effect in the main read-out, with a control signal flat; inconclusive means small, poorly fitted or top-dose-only effect, or a change in a side signal; inactive means no such curve, though single readings can be large or run the other way.

target: Caspase-7 (Homo sapiens) (UniProt P55210); test: Concentration-Response Counterscreen for Redox Active Inhibitors of Caspase-7: Cysteine; conditions: caspase-7 enzyme with cysteine, fluorogenic substrate; series mostly up to 57.5 µM; activity change, negative = inhibition: at the top concentration
Text: NIH Molecular Libraries Screening Centers Network [MLSCN]
NIH Chemical Genomics Center [NCGC]
PI Name: Dr. James Wells,
Dr. Enrique Perez-Paya, Dr.Janice Williams, Dr. Dennis Wolan, a person
The caspases (Cysteine Aspartyl Protease) comprise a related family of 14 dimeric proteases that are critical mediators of apoptosis (programmed cell death) and inflammation. The caspases represent an important class of drug targets for stroke, ischemia, cancer and inflammatory diseases. […] One goal of this project was to identify compounds that act as allosteric inhibitors via stabilizing the procaspase form of the enzyme. […]
The biochemical assay was configured using purified caspase 7 at a high enzyme concentration to promote formation of the homodimers and thus facilitate the identification of allosteric inhibitors. […] After initiation of the assay with substrate the plates were rapidly read using an automated robotic system (Kalypsys, Inc.) to maintain consistent timing. […] Product formation was also measured after 1 hour. […]
Caspase 7 was prepared in buffer (50 mM HEPES pH 7.5, 50 mM KCl, 200 mM NaCl, 10 mM Cys (Aldrich cat# 861677), 0.1% CHAPS) at a concentration of 66.6 nM and 3 uL was dispensed to all wells using black solid Kalypsys 1536-well plates. […] The plates were then exposed using 405 nm excitation/520 nm emission filters for 4 sec and read at 20 sec intervals for 3 min. […]

Chain of Caspase-7 (Homo sapiens) (P55210 24-198 limits assumed): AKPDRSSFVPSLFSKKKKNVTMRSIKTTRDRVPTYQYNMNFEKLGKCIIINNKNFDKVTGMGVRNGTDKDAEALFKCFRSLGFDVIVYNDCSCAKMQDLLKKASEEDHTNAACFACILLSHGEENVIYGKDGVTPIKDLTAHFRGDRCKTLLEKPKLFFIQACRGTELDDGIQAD
Chain of Caspase-7 (Homo sapiens) (P55210 207-303 limits assumed): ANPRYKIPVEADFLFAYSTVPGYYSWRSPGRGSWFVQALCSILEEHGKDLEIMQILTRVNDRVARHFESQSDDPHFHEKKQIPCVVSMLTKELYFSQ

Row | Structure (SMILES) | Potency | activity change, negative = inhibition [%]
1 | N#CC1=C(N)Oc2cc(O)ccc2C1C1CCCCC1 (configuration not stated) | 25.1 µM (active) | –
2 | CCN1C(=O)/C(=C2/Sc3ccccc3N2CCCS(=O)(=O)O)SC1=S | – | -9.17
